Source: PubChem (National Center for Advancing Translational Sciences (NCATS))
HT1080NT lethal: qHTS for induction of synthetic lethality in tumor cells producing 2HG: qHTS for the HT-1080-NT fibrosarcoma cell line; hit rate 1.6% among 360,000; AID 686970, 2013; Potency, µM (top dose mostly 46.1 µM), without a hit: at the top dose activity, negative = less viability, hits mostly cytotoxic; HT-1080-NT fibrosarcoma viability, CellTiter-Glo ATP luminescence, 48 h;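 also: NT is the 2HG producing partner of a matched IDH1 knockdown line; potency is read from the fitted curve at half-maximal effect; 0% = DMSO-treated cells and -100% = media-only wells without cells; nearly all actives have a fitted effect of over 55% in size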
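750 cells/well, RPMI + 5% FBS; 2 h settle, compound pin-transfer, 48 h at 37 degrees C. CellTiter-Glo 10 min RT, luminescence. Normalized to DMSO and media-only wells.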
IL1B secr inh: qHTS for Inhibitors of Inflammasome Signaling: IL-1-beta AlphaLISA Primary Screen; THP-1 LPS/ATP IL-1B secretion, AlphaLISA, 16 h; hits give low values; activity change, % at 57.5 µM; hit rate 4.7% among 360,000; in the data active = activity change below about -50%; inconclusive = mostly about -30% to -49%; also: % is scaled to controls: 0 for no effect and ±100 for the full control effect
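THP-1 cells pretreated 1 hr with compounds (up to 57.5 uM final), then stimulated with LPS (250 ng/mL final) plus ATP (1.25 mM final); secreted IL-1B measured by AlphaLISA after 16 hr, decreased signal indicating inhibition.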
TGFb inhibitor: qHTS for Inhibitors of TGF-b | Potency, µM (doses to about 46.1 µM), inactives show at the highest dose activity, negative = inhibition, most hits filed as inhibitors | hit rate 1.2% among 410,000 | AID 588855, 2011 | HepG2 CAGA-GFP TGF-b/SMAD3 reporter, GFP fluorescence, 18 h; TGF-beta stimulated, 500 pg/mL final; also: potency is read from the fitted curve at half-maximal effect; % is scaled to controls: 0 for no effect and ±100 for the full control effect; nearly all actives have a fitted effect of over 65% in size
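Cell-based qHTS in HEPG2 carrying a CAGA-GFP Smad reporter; compounds added before 500 pg/mL final TGF-beta, 18 h incubation at 37 degrees C, GFP fluorescence quantified per cell by imaging cytometry.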
Giardia kill: Small Molecules that selectively kill Giardia lamblia: qHTS; Giardia lamblia trophozoite viability; activity change, % at 7.66 µM, hits read low; hit rate 0.15% among 340,000; AID 540267, 2011; in the data active = activity change below about -80%; inconclusive = between about -30% and that limit;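 also: parasites exposed to compound for two days anaerobically before the ATP read; % is scaled to controls: 0 for no effect and ±100 for the full control effect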
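Luminescence from cellular ATP indicates surviving trophozoites (100 cells/well) following 48 hrs anaerobic compound treatment at 37 deg C; signal develops 15-30 min at room temperature.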
HepG2 viability: qHTS for Inhibitors of TGF-b: Cytotox Counterscreen; HepG2 CAGA-GFP viability, ATP luminescence, 18 h; hit rate 0.76% among 410,000; Potency, µM (doses to about 46.1 µM), without a hit: top-dose activity change, negative = cytotoxicity, hits mostly cytotoxic; AID 588856, 2011; also: potency is read from the fitted curve at half-maximal effect
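HepG2 CAGA-GFP cells (1000/well, DMEM with 1% FBS) received compound, then TGF-beta at 500 pg/mL final, and were incubated 18 hours at 37 degrees C. Viability was read by CellTiter-Glo luminescence. Media-only wells were set as complete cell-killing and DMSO as no toxicity.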
HT1080 IDH1KD tx: qHTS for induction of synthetic lethality in tumor cells producing 2HG: qHTS for the HT-1080-IDH1KD cell line; HT-1080 IDH1 knockdown viability, ATP luminescence, 48 h; Potency, µM (series often up to 46.1 µM), for the others: top-dose activity, negative = toxicity, hits mostly cytotoxic; hit rate 2% among 360,000;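 also: potency is read from the fitted curve at half-maximal effect; 0% = DMSO wells and -100% = cell-free medium wells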
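IDH1KD HT-1080 cells, 750/well, RPMI + 5% FBS; compound pinned after 2 h settling; 48 h, 37 °C; CellTiter-Glo luminescence; % activity normalised to DMSO and no-cell wells; curves fitted, classed by r2 and efficacy.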
An asterisk follows results filed as active; ? = inconclusive; nt = no result shown; ! = not confirmed by another sample; [ ] = another dose, or the depositor's remark. Only some compounds are listed: those with a hit (about 6.5% of all), similar ones and a draw of the others. Unless noted, calls follow the shape of the dose curve; as a rule, active = well fitted curve in the direction sought with a large enough effect; inconclusive = small, poorly fitted or top-dose-only effect, or another doubt; inactive = no such curve, though single readings can be large; an effect the other way counts as inactive or inconclusive.

SMILES	HT1080NT lethal	IL1B secr inh	TGFb inhibitor	Giardia kill	HepG2 viability	HT1080 IDH1KD tx
Cc1ncc([N+](=O)[O-])n1CCOC(=O)NC(NCc1ccccc1Cl)C(Cl)(Cl)Cl (stereo not drawn)	-1%	-29	?	-119*	3%	-4%
O=C(c1sc2ccccc2c1Cl)N1CCN(CCc2ccccn2)CC1	-11%	4	?	32	-32%	14%
COCCCNC(=O)C(C#N)c1nc2ccccc2nc1N1CCN(Cc2ccccc2)CC1 (stereo not drawn)	-4%	-58*	23%	21	-1%	6%
Cc1ccc2oc(C(=O)N(Cc3ccc(N(C)C)cc3)CC3CCCO3)c(C)c2c1 (stereo not drawn)	-1%	-24	?	-2	-9%	-9%
CC(CN1CCCCC1)OC(=O)c1ccc(Cl)cc1 (stereo not drawn)	8%	8	-1%	-8	9%	5%
CSc1ccccc1C(=O)NC(C)c1ccc(-n2ccnc2)cc1 (stereo not drawn)	14%	28	-4%	-22	-6%	5%
O=C(O)Cn1nnc(-c2cccs2)n1	2%	5	-3%	-17	3.2µM*	3%
O=C1/C(=C\c2cccnc2)SC(=S)N1C1CCS(=O)(=O)C1 (stereo not drawn)	-27%	-79*	-14%	-16	-16%	?
CC1CCN(S(=O)(=O)c2ccc3nc(NCc4ccc(F)cc4)ccc3c2)CC1	nt	nt	13µM*	nt	-20%	nt
COc1ccc(CCN(C)C(=O)c2cc(=O)c3ccccc3o2)cc1OC	15%	-54*	1%	-5	2%	29%
O=C(CSc1nnc(CNC(=O)c2ccco2)o1)c1ccc(Cl)cc1	7%	-106*	0%	4	-9%	11%
O=C(OCC(O)C(O)C(O)C(SCc1ccccc1)SCc1ccccc1)c1ccccc1 (stereo not drawn)	-20%	-72*	?	9	-46%	?
COc1ccc(OC)c(CCNC(=O)Cn2nc(C)c3c(C)n(-c4ccc(C)cc4)nc3c2=O)c1	-17%	-67*	?	26	-18%	-2%
COc1ccc([C@H]2CC(=O)C=C(c3cc4ccccc4s3)C2)cc1	10%	?	-1%	-23	-29%	13%
Cc1ccc(S(=O)(=O)N2CCN(CC(=O)NC3CCCc4ccccc43)CC2)cc1C (stereo not drawn)	-3%	-54*!	?	-4	0%	-15%
Cc1ccc(-n2nc3c([n+]2[O-])CCc2c-3no[n+]2[O-])cc1	23%	-78*	-6%	11	-12%	30%
O=c1[nH]c(/C=C/c2ccc(Br)cc2)nc2ccccc12	-2%	-8	-9%	?	8%	15%
COc1ccc(C)cc1NC(=O)CN(C)S(=O)(=O)c1cc(C)ccc1OC	15%	-3	?	-2	-2%	1%
CCCS(=O)(=O)c1ncc(Cl)c(C(=O)N2CCN(c3ccc(OC)cc3)CC2)n1	nt	nt	4µM*	nt	4.5µM*	nt
COCC(C)NC(=O)c1ccccc1OC(C)=O (stereo not drawn)	5%	1	-18%	4	-3%	19%
COc1ccc2ccccc2c1-c1sc(Nc2ccccc2)n[n+]1-c1ccc(F)cc1	?	-78*	?	15	11µM*	?
CN1CCN(c2ccc(-c3cc(NC=O)c4ncc(-c5ccc(F)c(Cl)c5)n4c3)cc2)CC1	?	82	20µM*	nt	-86%	?
Clc1cccc(CNc2ccn3nc(-c4ccccc4)cc3n2)c1	?	-6	?	nt	-49%	-27%
Cc1c(N=C/C=C/c2ccccc2)c(=O)n(-c2ccccc2)n1C	3%	-14	-8%	-6	-3%	-5%
CC(=O)ON=C1C=CC(=C(C#N)c2ccccc2)C=C1	7.3µM*	-111*	?	nt	-52%	5.8µM*
SMILES	HT1080NT lethal	IL1B secr inh	TGFb inhibitor	Giardia kill	HepG2 viability	HT1080 IDH1KD tx
O=C1c2cccc3cc([N+](=O)[O-])cc(c23)C(=O)N1/N=C/c1ccc(O)cc1O	?	-96*	-5%	?	1%	-28%
COc1ccccc1CNS(=O)(=O)c1ccc2c(c1)NC(=O)CO2	-1%	4	1%	-15	2%	-14%
Fc1ccccc1CNCC1CCCO1 (stereo not drawn)	9%	6	-3%	-19	-1%	1%
O=C(Nc1cccc(Cl)c1N1CCOCC1)c1cc([N+](=O)[O-])ccc1N1CCOCC1	4%	-6	1%	-1	5%	10%
COc1cc(CNC2CCCCCCC2)cc(Cl)c1OC	-10%	-80*	27%	-9	-41%	?
Cc1ccccc1-c1nc(-c2ccccn2)no1	23µM*	-1	0%	?	-79%	21µM*
COc1cccc(CNc2nc3cc(-c4ccc(F)cc4)sc3c(=O)n2C)c1OC	-13%	-16	-2%	nt	-26%	?
S=C(Nc1ccc(Br)cc1)N1CCn2cccc2C1c1cccnc1 (stereo not drawn)	-5%	-65*	?	4	-5%	-26%
CCC/C=N/NC(=O)c1cc(Br)ccc1O	3%	0	-1%	2	0%	4%
COc1ccc(OC)c([N+](=O)[O-])c1C(N)=O	18%	12	30%	6	1%	7%
c1cc2c(cc1C1=NNC(=NC3CC3)SC1)OCCO2	16µM*	-22	?	?	-78%	12µM*
NS(=O)(=O)c1ccc(Nc2nc(-c3cccnc3)cs2)cc1	14%	6	9%	19	-1%	15%
COc1ccc(-c2ccc3[nH]c4c(c3c2)CCN2C(=O)[C@@H]([C@H](C)O)[C@@H](N(C)C(=O)Nc3ccccc3)C[C@@H]42)cc1	23µM*	-26	?	nt	-103%	16µM*
COc1ccc(C)cc1Nc1n[n+](-c2ccccc2)c(-c2ccc(OC)c(OC)c2OC)s1	?	59	?	1	-22%	?
CN=c1scc(-c2ccc(F)cc2)n1/N=C/c1ccc(O)c(O)c1	?	50	?	?	-6%	8.2µM*
COc1ccc(OCC(=O)N/N=C(\C)CC(=O)Nc2cccc([N+](=O)[O-])c2)cc1	-5%	-14	4%	-2	1%	4%
Cc1cccc(NC(=O)Cc2coc3ccc4ccccc4c23)n1	?	-3	-7%	-2	-25%	7.1µM*
CCN(CC)C(=O)c1ccc2c3c(cccc13)C(=O)N(CCc1ccc(OC)c(OC)c1)C2=O	0%	-73*	5%	-4	-4%	11%
Nc1c(C(=O)NCc2ccco2)c2nc3ccccc3nc2n1CCc1ccc(F)cc1	?	-116*	16µM*	-16	-103%	?
Cn1c(=O)[nH]c(=O)c2c1nc(NCCO)n2CCOc1ccccc1	-3%	11	-1%	-24	-5%	-1%
